# Experimental data taken from the supplement of paper PMC6555819.
# Legend:
# Assay in all cases: PBM binding z-score (relative to random genomic background probes); higher = stronger binding; sequences stand for … in GC…GCGATTGACAGCGTAGAATGAAGG
# [1] = system: RARb homodimer (NR concentration 270 nM)
# Outline: (§1)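 Each nuclear receptor dimer, without ligand, was incubated for 1 h on custom Agilent 4×180K protein-binding microarrays. Binding was detected with antibodies against each partner (one per run), and scanned fluorescence was regression-normalized. The binding z-scores are referenced to random human genomic background probes.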
# [2] = system: RARg:RXRa (NR concentration 270 nM, RXRa partner concentration 90 nM)
# Outline: as §1
# [3] = system: RARg homodimer (NR concentration 270 nM)
# Outline: as §1
# [4] = system: RXRa DBDmut IVT, anti-RXR (DBD mutation: RXRa K156A/R161A, NR concentration 90 nM)
# Outline: as §1
# [5] = system: RXRa homodimer (NR concentration 180 nM)
# Outline: as §1
# [6] = system: THRa:RXRa (NR concentration 90 nM, RXRa partner concentration 90 nM)
# Outline: as §1
# [7] = system: THRa homodimer (NR concentration 90 nM)
# Outline: as §1
# [8] = system: VDR homodimer (NR concentration 270 nM)
# Outline: as §1
Sequence,PBM binding z-score [1],PBM binding z-score [2],PBM binding z-score [3],PBM binding z-score [4],PBM binding z-score [5],PBM binding z-score [6],PBM binding z-score [7],PBM binding z-score [8]
GATACAGGATCAGCTAGAGGCCAGAGTATGGAAA,-0.0727,1.16,0.363,-0.823,0.154,-0.0869,-1,-0.773
TCATATAGTTAATACAGGTGAAAGTCGGCATCTA,0.692,0.857,0.789,2.12,1.2,1.02,0.515,0.657
CATACAGGGTCAGATAGGCCAGAGTAGGGACGGC,2.99,4.18,4.16,1.83,3.75,2.81,0.777,1.47
GATACAGGGTCAGCTAGAAGCCAGAGTATGGAAA,2.56,4.59,4.35,1.28,4.19,2.53,0.406,0.338
GAAACGAGGGCAAGTTGATAGCAGAGTTTGATGG,1.68,1.6,1.94,2.43,1.02,1.41,0.0214,1.97
AAAACGAGGGCACGCTGAGTTGATAGCAGAGTAG,1.08,2.13,2.34,2.08,1.62,1.94,0.0518,2.26
TCGTATAGGTAAAAGGTGAAAGTCGGTGTGGTAA,2.13,2.13,0.793,1.59,3.14,1.85,0.583,0.462
